# nsP2pro primary: Primary qHTS for inhibitors of NSP2Pro chikungunya virus (CHIKV); Polyprotein P1234 (Chikungunya virus (strain S27-African prototype)), Q8JUX6; FRET peptide cleavage, nsP2pro, fluorescence 1 h; Potency, µM (series often up to 24.9 µM), for the others: at the top dose activity change, negative = inhibition, actives largely listed as inhibitors; 31,000 tested, 1.1% active; AID 1964107, 2024; further: nearly all actives have a fitted effect of over 60% in size
#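 Purified recombinant nsP2pro (150 nM final) in 10 mM Tris-HCl pH 8.0 with 0.01% Tween 20 was preincubated 15 min at room temperature with compound (7 concentrations, up to 25 uM). FRET peptide 2 substrate (2.5 uM final) was then added; fluorescence was read after 1 h.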
# nsP2 cell sec: Secondary cell base assay for inhibitors of NSP2Pro Chikungunya virus (CHIKV); 450 tested, 10% active; shares compounds with nsP2pro primary; cell-based CHIKV nsP2 protease reporter assay; Potency, µM (top dose mostly 51.1 µM), for the others: at the top dose activity change, negative = inhibition, hits mostly inhibitors; further: nearly all actives have a fitted effect of over 70% in size
# NSP2 full ctr: Selectivity profile for inhibitors of NSP2Pro chikungunya virus (CHIKV): Full length NSP2 enzyme counterscreen (CHIKV-NSP2). shares compounds with nsP2pro primary. Full-length CHIKV NSP2 protease enzymatic counterscreen. Potency, µM (series often up to 50.7 µM), for the others: at the highest dose activity change, negative = inhibition, hits mostly inhibitors. 410 tested, 39% active; further: nearly all actives have a fitted effect of over 65% in size
# Furin counterscr: Selectivity profile for inhibitors of NSP2Pro chikungunya virus (CHIKV): Human furin counterscreen; Potency, µM (highest dose often 50.6 µM), for inactives: top-dose activity change, negative = inhibition, most hits filed as inhibitors; 410 tested, 6% active; shares compounds with nsP2pro primary; Recombinant human furin enzymatic counterscreen, fluorogenic substrate
# NS23 peptide cs: Selectivity profile for inhibitors of NSP2Pro chikungunya virus (CHIKV): Endogenous NS2/3 peptide Counterscreen; shares compounds with nsP2pro primary; AID 1964103, 2024; Purified CHIKV nsP2 protease, endogenous NS2/3 peptide cleavage; 410 tested, 34% active; Potency, µM (highest dose often 51 µM), without a hit: top-dose activity change, negative = inhibition, hits mostly inhibitors; further: nearly all actives have a fitted effect of over 55% in size
# Papain counter: Selectivity profile for inhibitors of NSP2Pro chikungunya virus (CHIKV): Papain Counterscreen; shares compounds with nsP2pro primary; purified papain protease activity, enzymatic inhibition; Potency, µM (highest dose often 51 µM), inactives show top-dose activity change, negative = inhibition, hits mostly inhibitors; 410 tested, 5% active
# nsP2pro confirm: Confirmatory qHTS for inhibitors of NSP2Pro chikungunya virus (CHIKV). shares compounds with nsP2pro primary. Potency, µM (top dose mostly 25.5 µM), for the others: at the top dose activity change, negative = inhibition, usual class: inhibitors. AID 1964105, 2024. 410 tested, 43% active. CHIKV nsP2 protease enzymatic activity, qHTS; further: nearly all actives have a fitted effect of over 75% in size
# HCV NS3 4A cs: Selectivity profile for inhibitors of NSP2Pro chikungunya virus (CHIKV): NS34A-HCV Counterscreen; shares compounds with nsP2pro primary; HCV NS3/4A protease biochemical counterscreen; Potency, µM (doses to about 50.9 µM), hits mostly inhibitors; 410 tested, 20% active; AID 1964106, 2024; further: nearly all actives have a fitted effect of over 55% in size
# * hit, by the source's call; i = inactive; ? = inconclusive; [ ] = another dose, or the depositor's remark. Only a selection was taken, and hits are over-represented in it overall. The call rests on the fitted dose curve. On the % scale 0 is the no-effect control and ±100 the full control effect; potency means the concentration at half of the fitted maximal effect.
SMILES,nsP2pro primary,others
COCCn1c(C)cnc1CCNC(=O)NCC(C)C,i,
O=C(Nc1ccc(Cl)cc1)C1CCCN(C(=O)c2cccc(-c3ccco3)c2)C1 (stereo unspecified),7µM*,nsP2 cell sec=?;NSP2 full ctr=-19%;Furin counterscr=-8%;NS23 peptide cs=-24%;Papain counter=-16%;nsP2pro confirm=?;HCV NS3 4A cs=i
Cc1cc(NC(=O)Nc2nnc(C3CCCCC3)s2)ccc1Br,0%,
CCN1CCC(N2CCCC(N3CCN(c4cccc(Cl)c4)CC3)C2)CC1 (stereo unspecified),i,
COCCn1c(C)cc(O)c(C(c2ccccc2OC)N2CCN(c3ccccc3)CC2)c1=O (stereo unspecified),?,nsP2 cell sec=3%
COc1cccc(-c2ccccc2NC(=O)C2CCN(CC=C(C)C)CC2)c1,i,
Cc1[nH]cnc1CN1CCc2c(c3ccccc3n2C)C1=O,-12%,
CCOc1ccc(CCNC(=O)c2cc3ccccc3n2Cc2cccc(C)n2)cc1OCC,3%,
O=C(Nc1ccc(N2CCC(N3CCCCC3)CC2)c(C(=O)O)c1)c1ccc(Br)cc1,34%,
C#CCN(Cc1nc(-c2ccccc2OCC)oc1C)C1CCCCC1,i,
c1cncc(CN2CCn3c(nnc3C3CCCNC3)C2)c1 (stereo unspecified),?,nsP2 cell sec=7%
CCOc1ccc(CCNC(=O)c2csc(Br)n2)cc1OCC,0%,
CNC1CCC(N(Cc2ccc(OC)c(-c3ccc(C#N)cc3)c2)C(=O)c2sc3ccccc3c2Cl)CC1 (stereo unspecified),i,
Cc1cccc(-n2cnc3cc(C(=O)N4CCCCCC4)ccc32)c1,-1%,
CNC[C@H](O)c1cccc(O)c1,2%,
COc1ccnc(NC(=S)N2CCN(c3ccc4ccccc4n3)CC2)c1,4%,
CC1=C(C)C(=O)C(CC[C@](C)(O)CCC[C@H](C)CCC[C@H](C)CCCC(C)C)=C(C)C1=O,-7%,
CCCNC(=O)N[C@@H]1CCC[C@@H](C(=O)NCCOC)CC(=O)N(C)C1,4µM*,nsP2 cell sec=21%;NSP2 full ctr=15µM*;Furin counterscr=?;NS23 peptide cs=24µM*;Papain counter=4%;nsP2pro confirm=4.1µM*;HCV NS3 4A cs=?
O=C(NCC(=O)N1CCCCC1)Nc1ccc2nnsc2c1,13%,
FC(F)(F)c1cc(-c2ccc(CNc3nc(C4CCCC4)nc4ccccc34)cc2)ccn1,i,
Cc1ccc(C#Cc2cc(-c3nn(-c4nc(C(=O)O)cs4)c(CC4CC4)c3Cc3ccc(S(N)(=O)=O)c(F)c3)ccc2F)o1,4µM*,nsP2 cell sec=0.13µM*;NSP2 full ctr=?;Furin counterscr=-22%;NS23 peptide cs=56%;Papain counter=23µM*;nsP2pro confirm=-52%;HCV NS3 4A cs=i
COc1ccc(NC(=O)N2C[C@@H]3C[C@H](C2)c2c(NC(=O)CSC)ccc(=O)n2C3)cc1,-2%,
c1csc(CNc2ncnc3ccc(-c4ccc5c(c4)OCO5)cc23)n1,1%,
Oc1ccc(CCNCCCCCCNCCc2ccccc2)cc1O,-13%,
Cc1nn(-c2ccc(F)cc2)c(C)c1[C@@H]1C=C[C@@H](NC(=O)NC(C)C)C1,-8%[39.2 µM],
CCn1c(-c2nc3cc(C(=O)N4CCC[C@@H](N)C4)cc(OC)c3n2C)cc2ccccc21,63%,

# Screening data: PubChem, National Center for Advancing Translational Sciences (NCATS)
